The text below walks through data of PubChem BioAssay.

Measured potencies and affinities stand elsewhere. Activity calls are given as the source filed them. How the calls were made is not given here.

This test in a line: toxicity toward HepG2 liver cells – cell-based, plate reader, cherry-pick, antagonist series, cytotoxicity control, dose response (AID 743416). To be noted: series mostly up to 26 µM.
`COc1ccc(-c2cc(C(=O)N3CCOCC3)no2)cc1`: the compound was classed as inactive.

For `Clc1ccccc1/C=C/c1nc(-c2ccccn2)no1`, the call was inactive.

`C[C@@H]1CN([C@@H](C)CO)C(=O)c2cc(NS(=O)(=O)c3ccc(F)cc3)ccc2O[C@H]1CN(C)Cc1ccc(-c2ccccc2)cc1`: the compound was classed as inactive.

As for `C[C@H](CO)N1C[C@H](C)[C@H](CN(C)C(=O)Nc2ccc(F)cc2)OCCCC[C@H](C)Oc2ccc(NC(=O)C3CCCCC3)cc2C1=O`, the outcome was inactive.

Regarding `Cc1ccc(-c2cc(C(=O)N3CCOCC3)no2)cc1`, the compound was classed as inactive.

With `CC(C)Nc1ncnc2c1cnn2-c1ccc(Cl)cc1`, the result was inactive.

As to `O=C(COc1ccc2ccccc2c1)Nc1nccs1`, the result was inactive.

Regarding `O=C(O)c1ccc(Nc2nc3c(s2)CCCC3)cc1`, the call was inactive.
